# A selection: hits, their analogues and other compounds. The true share with any hit is near 3.5%.
# TEAD-YAP block: TEAD-YAP interaction inhibition; HEK-TIYL cells, TEAD-Gal4/YAP UAS-luciferase luminescence; hit rate 1.4% among 640,000; inhibition, % at 9.12 µM; in the data active = inhibition above about 32%
# GPR151 activ: activates the human receptor GPR151. PathHunter beta-arrestin GPR151 cells, luminescence. Q8TDV0. hit rate 1% among 650,000. activation, % at 11.2 µM; in the data active = activation above about 4.9%
# FBW7 activator: activators of human E3 ligase FBW7. AlphaScreen FBW7–phospho-cyclin E peptide binding, activator screen. normalized activity (activation), % at 26.1 µM. hit rate 0.13% among 650,000. AID 1259310; in the data active = normalized activity above about 1.9%;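 note: purified mutant Fbw7 with reduced substrate affinity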
# MITF inh: human MITF inhibition, primary screen. O75030. AlphaScreen MITF homodimerization, bead proximity signal. inhibition, % at 2.6 µM. hit rate 0.91% among 650,000; in the data active = inhibition above about 50%
# Target sequence (O75030 whole entry, looked up): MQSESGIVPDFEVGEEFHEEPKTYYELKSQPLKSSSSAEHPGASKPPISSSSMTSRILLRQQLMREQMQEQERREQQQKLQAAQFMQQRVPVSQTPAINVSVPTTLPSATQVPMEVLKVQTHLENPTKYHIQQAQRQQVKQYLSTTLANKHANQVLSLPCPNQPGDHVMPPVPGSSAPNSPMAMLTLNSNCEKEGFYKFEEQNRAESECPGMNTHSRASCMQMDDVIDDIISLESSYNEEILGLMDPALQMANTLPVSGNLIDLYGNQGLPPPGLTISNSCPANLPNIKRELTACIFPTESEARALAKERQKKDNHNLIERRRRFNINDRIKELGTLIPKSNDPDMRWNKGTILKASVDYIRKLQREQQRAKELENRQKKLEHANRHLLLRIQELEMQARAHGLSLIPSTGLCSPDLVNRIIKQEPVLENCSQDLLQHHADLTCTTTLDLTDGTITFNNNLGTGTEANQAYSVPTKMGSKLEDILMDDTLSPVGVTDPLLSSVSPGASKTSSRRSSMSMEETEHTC
# A number is an active result; – = inactive.
SMILES,TEAD-YAP block,GPR151 activ,FBW7 activator,MITF inh
CS(=O)(=O)N(CC(=O)NC1CC2CCC1C2)c1cc(Cl)c(Cl)cc1Cl (centres undefined),–,–,–,–
Cc1ccc(S(=O)(=O)NCCO)c(C)c1N(C)S(=O)(=O)c1ccc(F)cc1,–,–,–,–
CCc1ccc(C(Nc2ccccn2)c2ccc3cccnc3c2O)cc1 (centres undefined),84,–,–,–
O=C(CN1CCN(CC(=O)Nc2ccc(Cl)c(C(F)(F)F)c2)CC1)Nc1ccc(F)cc1,–,–,–,–
Cc1cc(C(=O)NCC2CCCN(Cc3ccc(Sc4nncn4C)o3)C2)no1 (centres undefined),–,–,–,–
CC(C)(C)c1ccc(Oc2c(C(F)(F)F)oc3cc(OC(=O)c4cccs4)ccc3c2=O)cc1,94,–,–,–
Cc1ccc2nc(-c3ccc(NC(=O)c4ccccc4C(=O)O)cc3)sc2c1,83.2,–,–,–
Cc1cncc2cccc(NC3CCCN(C(=O)[C@H](C)O)C3)c12 (some centres undefined),62,–,–,–
O=c1oc2ccc(Br)cc2cc1-c1csc(-c2ccc(Cl)cc2)n1,–,–,–,–
CS(=O)(=O)N(CC(=O)N/N=C/c1cc(Cl)cc(Cl)c1O)c1ccccc1,58,–,–,–
Cc1ccc2nc(-c3ccc(NC(=O)C4CCCN4S(C)(=O)=O)cc3)sc2c1 (centres undefined),49.5,–,–,–
NC(=O)c1ccc(-c2nc(NCCO)c3ncn(-c4ccccc4)c3n2)cc1,64.2,–,–,–
O=C(O)Cc1ccc(Nc2nccc(-c3ccccc3)n2)cc1,53,–,–,–
CC(=O)c1ccc(NC(=O)c2ccccc2NS(=O)(=O)c2ccc(C)cc2)cc1,–,–,–,–
O=C(O)CCCN1C(=O)/C(=C/c2c(F)cccc2Cl)SC1=S,60,–,–,–
Cc1ccc(NC(=O)CSc2ccccc2)c(C)c1,–,–,–,–
Fc1ccc(-c2cc(NC3CC3)nc(-c3ccncc3)n2)cc1,–,–,–,–
Cc1cccc(N2C(=O)CN=C2Nc2cccc(C)c2C)c1,–,–,–,–
Cc1nc(NC(=O)CSc2ncccc2-c2nc3ccccc3[nH]2)sc1C,73,–,–,–
CC(=O)c1cccc(Nc2nc(=S)[nH]c3ccccc23)c1,61.3,–,–,–
COc1ccc(O)c(/C=N/NC(=O)c2ccncc2)c1,–,–,–,–
CCCc1ccc(-c2ccc(C(=O)OCC(C)CC)cc2)nc1 (centres undefined),–,–,–,–
COc1cc([C@@H]2c3cc4c(cc3C(OC3O[C@@H]5COC(C)O[C@H]5[C@H](O)[C@H]3O)C3COC(=O)[C@@H]32)OCO4)cc(OC)c1O (some centres undefined),–,–,–,–
CC1CC(C)CN(S(=O)(=O)c2ccc3[nH]cc(C(=O)NCc4ccc(F)cc4)c(=O)c3c2)C1 (centres undefined),–,–,–,–
CCC(=O)Nc1sc(C(=O)NC2CCCCC2)c(C)c1C(=O)OC,36.6,–,–,–
SMILES,TEAD-YAP block,GPR151 activ,FBW7 activator,MITF inh
CCN(CC)S(=O)(=O)c1cc(C(=O)Nc2ccc(Br)cc2)ccc1Br,–,–,–,–
Cn1nc(CC(=O)Nc2cccc(F)c2)c2ccccc2c1=O,34.2,–,–,–
COCCNC(=O)COc1ccc(C)cc1C(C)(C)C,–,–,–,–
COc1ccc2cc3cc(C(=O)Nc4cc(OC)c(OC)c(OC)c4)oc3nc2c1,57.9,–,–,–
O=C(NC(NCCOC12CC3CC(CC(C3)C1)C2)(C(F)(F)F)C(F)(F)F)c1cccs1,–,–,–,–
CCOc1ccc(S(=O)(=O)N(CC(=O)NCc2ccncc2)c2ccccc2)cc1,–,–,–,–
COc1ccc(C(Nc2cccc(C)n2)c2ccc3ccc(C)nc3c2O)cc1C (centres undefined),42,–,–,–
CCC(c1nnnn1C1CCCCC1)N1CCC(C(N)=O)CC1 (centres undefined),–,–,–,–
O=C(CCl)Nc1ccc(NC(=O)CCl)cc1,–,–,–,–
CN(C)c1ccc(-c2nccnc2NS(=O)(=O)C2CC2)cc1,–,–,–,–
O=[N+]([O-])c1cc(CN2CCc3ccccc3C2)c(O)c2ncccc12,–,–,–,–
NC(=O)c1ccc(-c2nc(NCc3ccccc3)c3[nH]cnc3n2)cc1,–,–,–,–
O=C(NC1CCCCCC1)c1cccc2[nH]ncc12,84.3,–,–,–
COc1cc([N+](=O)[O-])cc(/C=N/NC(=O)c2ccccc2Br)c1O,–,–,–,73.5
Nc1ccc(C(=O)Nc2ccc3nc(NC(=O)C4CCCCC4)sc3c2)cc1,40.0,–,–,–
O=C(O)c1cccc(Nc2nc(-c3ccc(O)c(O)c3)cs2)c1,–,–,–,80
O=C(CCc1nnc(Cc2ccc3c(c2)OCO3)o1)N(CCO)Cc1ccccc1,–,–,–,–
CC(=O)c1nn(-c2ccc(F)cc2)nc1Nc1cccc2cccnc12,–,–,–,–
COc1ccc(C)cc1Nc1nc2ccccc2n2nnnc12,–,–,–,–
CC(C)Oc1ccc(C(=O)Nc2nc(-c3ccc(F)cc3F)cs2)cc1,38,–,–,–
Cc1cc2cc(CCNS(=O)(=O)c3ccc([N+](=O)[O-])cc3)c(=O)[nH]c2cc1C,45,–,–,–
C[C@]12C=CC(=O)C=C1CCC1C2[C@@H](O)C[C@@]2(C)C1CC[C@]2(O)C(=O)COC(=O)CCC(=O)O (some centres undefined),–,–,8.0,–
COc1ccc(C(=O)/C(=C\c2ccc(C)o2)c2nc3ccccc3o2)cc1,37.8,–,–,–
Cc1cc(C2=NNC(=Nc3ccccc3)SC2)c(C)n1CC1CCCO1 (centres undefined),54,–,–,–
O=S(=O)(Nc1cccc2c1CCCC2)c1cccc2nsnc12,–,–,–,–
SMILES,TEAD-YAP block,GPR151 activ,FBW7 activator,MITF inh
Clc1ccc(-c2cnn3ccc(Nc4ccccc4)nc23)cc1,–,–,–,–
CON(C)C(=O)c1ccc2c(c1)CC(c1nc3ccc(-c4ccnc(N)n4)cc3[nH]1)CO2 (centres undefined),–,–,–,–
Cc1nc2c(-c3ccc(Cl)cc3)c(C)nn2c(N)c1-c1ccccc1,34,–,–,–
Cc1ccc(S(=O)(=O)N2CCc3ccccc32)cc1C(N)=O,–,–,–,–
O=C(OCC(=O)N1CCCCCC1)c1cc(O)c(O)c(O)c1,–,–,–,91
O=C(COc1ccccc1)Nc1nnc(SCC(=O)N2CCc3ccccc32)s1,–,–,–,–
COc1cccc(/C=N/NC(=O)C(=O)Nc2ccccc2OC(F)(F)C(F)F)c1O,65,–,–,–
Nc1c(-c2ccccc2)cnc2c(-c3ccc(Cl)cc3)cnn12,–,–,–,–
Cc1cccc(Nc2cc(N3CCCCC3)c3noc4c3c2C(=O)c2ccccc2-4)c1,–,–,–,52
Cc1ccccc1C(=O)N/N=C/c1cccc(O)c1O,59,–,–,–

# Screens (PubChem BioAssay)
